Inconclusive results are not listed. The source made the active and inactive calls. Calls follow the shape of the dose curve; as a rule, active = well fitted curve in the direction sought with a large enough effect; inconclusive = small, poorly fitted or top-dose-only effect, or another doubt; inactive = no such curve, though single readings can be large; an effect the other way counts as inactive or inconclusive.
Key:
[1] = biological target: Calcium and integrin-binding protein 1 (Homo sapiens) (UniProt Q99828); test: Primary qHTS for Identification of Calcium Integrin Binding Protein 1 (CIB1) Competitor (AID 1508620);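 also: GST tagged CIB1 binding a fluorescein labelled alphaIIb integrin peptide tracer; top concentration of the series differs between compounds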
In short: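 Fluorescence polarization competition: CIB1-GST (1 uM final) preincubated with compound 15 min at room temperature, then FITC-labeled alphaIIb peptide (100 nM final) added for another 15 min. Polarization read at Ex 480/Em 540.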

[2] = Primary qHTS for inhibitors of nuclear receptor binding SET domain protein 2 (NSD2) in an isogenic RCH-ACV NSD2 p.E1099K mutant (9B) (AID 1645876); also: nearly all actives have a fitted effect of over 70% in size
[3] = Primary qHTS for inhibitors of nuclear receptor binding SET domain protein 2 (NSD2) in an RCH-ACV wild type WT cells (2C) (AID 1645877); also: nearly all actives have a fitted effect of over 70% in size
% is scaled to controls: 0 for no effect and ±100 for the full control effect.

Calcium and integrin-binding protein 1 (Homo sapiens), sequence (Q99828 whole entry, looked up): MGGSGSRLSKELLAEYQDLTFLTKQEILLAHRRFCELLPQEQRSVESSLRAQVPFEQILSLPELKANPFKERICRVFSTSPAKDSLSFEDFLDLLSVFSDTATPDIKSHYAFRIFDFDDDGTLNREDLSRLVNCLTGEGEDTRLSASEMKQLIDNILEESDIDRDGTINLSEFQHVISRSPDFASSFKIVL

CN1CCN(C(=O)c2cc3cc(Cl)ccc3[nH]2)CC1
inactive: Potency [1] | Potency [2] | Potency [3]

CC(O)/C=C/C1(O)C(C)C(O)C(O[C@@H]2O[C@H](CO)[C@@H](O)[C@H](O)[C@H]2O)CC1(C)C (stereo not given in full)
inactive: Potency [1] | Potency [2] | Potency [3]

COc1cc(CC2COC(c3ccc(OC4OC(CO)C(O)C(O)C4O)c(OC)c3)C2CO)ccc1O (stereo not given)
inactive: Potency [1] | Potency [2] | Potency [3]

C[C@@H]1O[C@@H](O[C@H]2[C@H](O)[C@@H](O[C@@H]3O[C@H](CO)[C@H](O)[C@H](O)[C@H]3O)[C@H](O[C@H]3CC[C@@]4(C)C(CC[C@]5(C)C4CC=C4[C@@H]6CC(C)(C)CC[C@]6(C(=O)O[C@@H]6O[C@H](CO)[C@@H](O)[C@H](O)[C@H]6O)CC[C@]45C)C3(C)C)O[C@@H]2C(=O)O)[C@H](O)[C@H](O)[C@H]1O (stereo not given in full)
inactive: Potency [1] | activity change, negative = viability loss [2] 0.405% [at 9.23 µM] | outcome [3] inactive [at 9.23 µM]

COc1ccc2c(c1)N1C(=O)C[C@@]34C=CC[N@+]5([O-])CC[C@H]2[C@H](CC3)[C@@]145
inactive: Potency [1] | Potency [2] | Potency [3]

C=C1CCC2(C(=O)OC3OC(CO)C(O)C(O)C3O)CCC3(C)C(=CCC4C5(C)CCC(OC6OC(CO)C(OC7OC(C)C(O)C(O)C7O)C(OC7OCC(O)C(O)C7O)C6O)C(C)(C)C5CCC43C)C2C1 (stereo not given)
inactive: Potency [1] | outcome [2] inactive [at 9.23 µM] | activity change, negative = cell killing [3] -3.7% [at 9.23 µM]

C=CC(C)(C)C12Nc3c(ccc4c3OC(C)(C)C=C4)C1(O)CC1C(=O)N3CCCC3C(=O)N12 (stereo not given)
inactive: Potency [1] | Potency [2] | Potency [3]

COC1OC(O)C2(CCC3(O2)C(C)CC2OC(=O)C4(C)CCCC3(C)C24)C1O (stereo not given)
inactive: Potency [1] | Potency [2] | Potency [3]

C=C1CC2C3(C)C=CC(=O)OC(C)(C)C3CC(OC(C)=O)C2(C)C2C(=O)OC(C)C(=O)C12C (stereo not given)
inactive: Potency [1] | Potency [2] | Potency [3]

COc1cc2c(cc1OC)N1C(=O)C[C@@]34C=CC[N@+]5([O-])CC[C@H]2[C@H](CC3)[C@@]145
inactive: Potency [1] | Potency [2] | Potency [3]

CCC(C)C(=O)O[C@H]1C[C@](C)(O)[C@]23OC(C)(C)[C@H](C[C@H](OC(=O)c4ccccc4)[C@]2(COC(C)=O)[C@H]1OC(=O)C(C)CC)[C@H]3OC(C)=O (stereo not given in full)
inactive: Potency [1] | Potency [2] | Potency [3]

CC1(C)CCC2(C(=O)O)CCC3(C)C(=CCC4C5(C)CCC(O)C(C)(CO)C5C(O)CC43C)C2C1 (stereo not given)
inactive: Potency [1] | Potency [2] | Potency [3]

C[C@H]1[C@@H](O)[C@H](O)C2[C@]3(C)C([C@@H](O)[C@H]4OC(=O)[C@@H]1[C@@]24C)[C@](C)(O)C=C[C@H]3O[C@@H]1O[C@H](CO)[C@@H](O)[C@H](O)[C@H]1O (stereo not given in full)
inactive: Potency [1] | Potency [2] | Potency [3]

CC1=CC23[C@H](C=C(C(=O)O)[C@@H]2COC(=O)[C@]3(O)CO)[C@@H]1C (stereo not given in full)
inactive: Potency [1] | Potency [2] | Potency [3]

COC(=O)C1=COC(O[C@@H]2O[C@H](CO)[C@@H](O)[C@H](O)[C@H]2O)C2C(C)C(=O)CC12 (stereo not given in full)
inactive: Potency [1] | Potency [2] | Potency [3]

O=C(O)Cc1cn([C@@H]2OC[C@@H](O[C@@H]3O[C@H](CO)[C@@H](O)[C@H](O)[C@H]3O)[C@H](O)[C@H]2O[C@@H]2O[C@H](CO)[C@@H](O)[C@H](O)[C@H]2O)c2ccccc12
inactive: Potency [1] | Potency [2] | Potency [3]

O=C(/C=C/c1ccc(O)c(O)c1)O[C@H]1[C@@H]2C=CO[C@@H](O[C@@H]3O[C@H](CO)[C@@H](O)[C@H](O)[C@H]3O)[C@@H]2[C@@]2(CO)O[C@@H]12
inactive: Potency [1] | Potency [2] | Potency [3]

Cc1c(NC(=O)N2CCOCC2)ccc2c1c1ccccc1n2C(C)C
inactive: Potency [1] | Potency [2] | Potency [3]

C[C@@H]1O[C@@H](O[C@H]2[C@@H]3C=CO[C@@H](O[C@@H]4O[C@H](CO)[C@@H](O)[C@H](O)[C@H]4O)[C@@H]3[C@@]3(CO)O[C@@H]23)[C@H](O)[C@H](OC(=O)/C=C/c2ccc(O)cc2)[C@H]1OC(=O)/C=C/c1ccc(O)cc1
inactive: Potency [1] | Potency [2] | Potency [3]

C=CC(C)(CC/C=C(\C)C(=O)OC[C@H]1O[C@@H](OC(C)(C=C)CC/C=C(\C)C(=O)O[C@H]2[C@H](O)[C@@H](O)[C@H](OC(C)(C=C)CC/C=C(\C)C(=O)O)O[C@@H]2CO)[C@H](O)[C@@H](O)[C@@H]1O)O[C@@H]1O[C@H](CO)[C@@H](O)[C@H](O)[C@H]1O (stereo not given in full)
inactive: Potency [1] | activity change, negative = viability loss [2] -1.17% [at 9.23 µM] | outcome [3] inactive [at 9.23 µM]
